Test results reported in the supplement of paper PMC10646978.
± gives the standard deviation.

How the values were obtained:
Settings in all cases: modulator concentration 10 µM
[1] = test system: RAW-Dual (murine macrophage reporter line); assay: NF-kB reporter (SEAP) activity fold change vs agonist alone; higher = enhanced NF-kB activity
Procedure, shortened: (§1)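 RAW-Dual murine macrophage reporter cells were seeded at 50 000 per well in 384-well plates and pre-incubated 1 hour at 37 °C with compound pin-transferred to 10 μM final. After 1 hour, a PRR agonist was added and cells incubated overnight. Supernatant NF-κB (SEAP, QUANTI-Blue, 620 nm absorbance) and IRF (Lucia luciferase, QUANTI-Luc, luminescence) signals were divided by the mean agonist-only control on the same plate to give fold change. Two replicate plates were averaged, with errors by propagation.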

[2] = test system: RAW-Dual (murine macrophage reporter line); assay: IRF reporter (Lucia luciferase) activity fold change vs agonist alone; higher = enhanced IRF activity
Procedure, shortened: as §1

[3] = test system: RAW-Dual (murine macrophage reporter line); assay: viability score (confluency relative to resting cells, overnight) (fraction); higher = more viable, active = viable (0.7 or more)
Procedure, shortened: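 Confluency was the readout: RAW-Dual macrophages were imaged with IncuCyte after an overnight exposure to compound at 10 μM final. IncuCyte software produced two masks over all imaged wells. The viability score expresses confluency against resting cells, and both masks had to exceed 70% of resting cells for a compound to meet the cutoff.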

[4] = agonist: CpG ODN 1826 0.5 ug/mL

SMILES | NF-kB reporter [1, 4] | NF-kB reporter ([1]; agonist: LPS 0.1 ug/mL) | NF-kB reporter ([1]; agonist: MPLA […]) | IRF reporter ([2]; agonist: 3'3'-cGAMP 10 ug/mL) | IRF reporter ([2]; agonist: LPS 0.1 ug/mL) | IRF reporter ([2]; agonist: MPLA […]) | viability score [3]
O=C(O)C=C(CC(=O)O)C(=O)O | 1.02 ± 0.084 | 1.05 ± 0.074 | 0.946 ± 0.021 | 0.996 ± 0.12 | 0.971 ± 0.038 | 0.983 ± 0.092 | 1 (active)
C=CCn1c(S)nnc1-c1cc(OC)c(OC)c(OC)c1 | 0.986 ± 0.076 | 1.05 ± 0.084 | 0.988 ± 0.11 | 0.97 ± 0.041 | 1.14 ± 0.18 | 1.08 ± 0.12 | 1.03 (active)
O=C(Nc1cc(C(F)(F)F)cc(C(F)(F)F)c1)c1cccc(Br)c1 | 1 ± 0.09 | 1.02 ± 0.079 | 0.911 ± 0.074 | 0.935 ± 0.028 | 1.55 ± 0.27 | 1.19 ± 0.26 | 1.01 (active)
O=C1C2C3C=CC(C4CC34)C2C(=O)N1N=Cc1ccc(-c2ccc(Cl)cc2)o1 (centres undefined) | 1.01 ± 0.14 | 1.04 ± 0.074 | 0.924 ± 0.068 | 0.968 ± 0.034 | 1.56 ± 0.26 | 1.15 ± 0.1 | 1.01 (active)
CN(C)c1ccc(C=NN2C(=O)c3cccc4cccc(c34)C2=O)cc1 | 1 ± 0.21 | 1.1 ± 0.092 | 0.964 ± 0.11 | 1 ± 0.032 | 1.28 ± 0.23 | 1.36 ± 0.17 | 1 (active)
O=C(Nc1ccc(Cl)cc1)C(Sc1ccccc1)c1ccccc1 (centres undefined) | 0.994 ± 0.11 | 1.02 ± 0.1 | 0.926 ± 0.065 | 0.989 ± 0.037 | 1.38 ± 0.26 | 1 ± 0.081 | 1.02 (active)
O=c1[nH]cc(F)c(=O)[nH]1 | 1.48 ± 0.29 | 0.887 ± 0.21 | 1 ± 0.059 | 1.1 ± 0.059 | 1.33 ± 0.18 | 1.01 ± 0.17 | 0.735 (active)
CC(=O)n1cc(C=C(C)[N+](=O)[O-])c2ccccc21 | 1.07 ± 0.091 | 0.607 ± 0.079 | 0.419 ± 0.055 | 0.445 ± 0.015 | 0.297 ± 0.11 | 0.183 ± 0.067 | 0.861 (active)
O=C(NCCCn1ccc2cccnc21)c1cccc(Br)c1 | 0.84 ± 0.042 | 1.12 ± 0.088 | 0.937 ± 0.045 | 0.839 ± 0.081 | 1.06 ± 0.12 | 1.03 ± 0.23 | 0.98 (active)
Cc1cc(CCNC(=O)c2cc3ccccc3s2)nn1C | 1.2 ± 0.12 | 1.07 ± 0.082 | 0.991 ± 0.064 | 0.82 ± 0.032 | 1.03 ± 0.06 | 0.993 ± 0.16 | 0.997 (active)
O=C1CCCC2=C1C(c1ccc(C(F)(F)F)cc1)Nc1ccc(C(=O)c3ccccc3)cc1N2 (centres undefined) | 0.885 ± 0.08 | 1.19 ± 0.068 | 0.759 ± 0.045 | 1.55 ± 0.091 | 1.36 ± 0.14 | 1.04 ± 0.12 | 0.942 (active)
COC(=O)CSc1ccc2nnc(-c3ccc(F)cc3)n2n1 | 1.12 ± 0.088 | 1.1 ± 0.057 | 1.06 ± 0.023 | 0.71 ± 0.05 | 0.719 ± 0.042 | 0.803 ± 0.069 | 1 (active)
COc1ccc(N(CC(=O)N2CCc3ccccc3C2)S(C)(=O)=O)c(OC)c1 | 1.04 ± 0.13 | 1.09 ± 0.093 | 0.913 ± 0.057 | 0.992 ± 0.026 | 1.49 ± 0.28 | 1.13 ± 0.089 | 1.01 (active)
CC(=O)C1CCC2C3CC=C4CC(O)CCC4(C)C3CCC12C (centres undefined) | 1.19 ± 0.29 | 1.1 ± 0.12 | 1.13 ± 0.074 | 0.887 ± 0.03 | 1.28 ± 0.16 | 1.32 ± 0.16 | 0.986 (active)
COc1ccc(C(O)CN2CCN(c3cccc(C)c3C)CC2)cc1OC (centres undefined) | 0.724 ± 0.18 | 0.928 ± 0.095 | 0.95 ± 0.06 | 0.956 ± 0.054 | 0.873 ± 0.16 | 1.04 ± 0.12 | 0.997 (active)
CCSc1nnc(NC(=O)Cc2ccc([N+](=O)[O-])cc2)s1 | 1.04 ± 0.21 | 1.02 ± 0.085 | 0.96 ± 0.097 | 0.926 ± 0.026 | 1 ± 0.096 | 1.07 ± 0.12 | 1 (active)
C=C1CCC(NS(=O)(=O)c2ccc(-c3coc(C)n3)cc2)CC1 | 1.04 ± 0.056 | 1.15 ± 0.091 | 1.14 ± 0.062 | 1.22 ± 0.062 | 1.14 ± 0.11 | 1.2 ± 0.17 | 0.834 (active)
CCOC(=O)Cc1cc(OC)c(OC)cc1C(C)=NNc1ccccc1 | 0.719 ± 0.056 | 0.831 ± 0.12 | 0.98 ± 0.085 | 0.816 ± 0.055 | 1.13 ± 0.065 | 1.09 ± 0.15 | 1 (active)
CCC(C)(C)C(=O)OC1CC(C)C=C2C=CC(C)C(CCC3CC(O)CC(=O)O3)C21 (centres undefined) | 1.65 ± 0.13 | 1.56 ± 0.11 | 1.91 ± 0.18 | 0.43 ± 0.014 | 0.918 ± 0.087 | 0.524 ± 0.11 | 0.912 (active)
O=C(Cn1cc(S(=O)(=O)c2ccc(F)cc2)c2ccccc21)N1CCCCCC1 | 0.825 ± 0.12 | 0.902 ± 0.073 | 1.02 ± 0.055 | 0.847 ± 0.071 | 1.2 ± 0.19 | 1.3 ± 0.48 | 0.972 (active)
O=C(CC12CC3CC(CC(C3)C1)C2)N1CCCCC1 | 0.863 ± 0.064 | 0.99 ± 0.11 | 0.949 ± 0.056 | 1.1 ± 0.037 | 1.53 ± 0.1 | 1.23 ± 0.15 | 0.911 (active)
Cc1sc(NC(=O)c2cc(Cl)ccc2[N+](=O)[O-])nc1-c1ccccc1 | 1 ± 0.064 | 1.08 ± 0.089 | 0.951 ± 0.034 | 0.983 ± 0.046 | 1.08 ± 0.055 | 1.08 ± 0.12 | 1 (active)
CCN(CCO)CCCOc1ccc2c(Nc3cc(CC(=O)Nc4cccc(F)c4)n[nH]3)ncnc2c1 | 0.703 ± 0.17 | 0.902 ± 0.23 | 0.893 ± 0.098 | 0.982 ± 0.03 | 1.25 ± 0.25 | 1.18 ± 0.12 | 0.951 (active)
Cc1cccc(C(=O)N2CCCC(c3nnc(CC(C)(C)C)o3)C2)c1 (centres undefined) | 0.877 ± 0.037 | 0.942 ± 0.16 | 1.35 ± 0.08 | 0.924 ± 0.043 | 1.33 ± 0.3 | 1.36 ± 0.47 | 0.944 (active)
CN(C)CCCC1(c2ccc(F)cc2)OCc2cc(C#N)ccc21.O=C(O)C(=O)O (centres undefined) | 1.13 ± 0.21 | 1.12 ± 0.32 | 1.07 ± 0.077 | 0.836 ± 0.047 | 1.28 ± 0.3 | 1.29 ± 0.1 | 0.993 (active)
N#C[C@@H]1CCCN1C(=O)CNC12CC3CC(CC(O)(C3)C1)C2 | 0.79 ± 0.14 | 0.851 ± 0.15 | 0.862 ± 0.048 | 0.863 ± 0.06 | 1.05 ± 0.18 | 1.11 ± 0.21 | 0.993 (active)
O=C(N/N=C/c1ccc([N+](=O)[O-])o1)c1ccc(O)cc1 | 1.54 ± 0.21 | 2.63 ± 0.4 | 2.97 ± 0.26 | 1.01 ± 0.051 | 1.88 ± 0.34 | 1.43 ± 0.12 | 0.968 (active)
